Laboratory results from PubChem BioAssay (Tox21).
“And” between values parts separate entries of the source, which are not always exact repeats. Equal entries are not always repeated. Inconclusive results are not listed. Entries that show only a call come without a potency. Some compounds were tested as several samples or in several runs, with calls that do not always agree. The source made the active and inactive calls. Unless noted, calls come from the whole dose curve; as a rule, active = well fitted curve in the direction sought with a large enough effect in the repeat runs; inconclusive = weak or mixed curves; inactive = no such curve, though single readings can be large; an effect the other way counts as inactive or inconclusive.

Assays:
[1] = qHTS assay to identify small molecule antagonists of the estrogen receptor alpha (ER-alpha) signaling pathway using the BG1 cell line in the presence of 0.1 nM 17-beta-estradiol - cell viability counter screen (AID 1259241); note: nearly all actives have a fitted effect of over 40% in size; note: potency is the fitted concentration of half-maximal effect
Method in brief: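 VM7Luc4E2 cells (endogenous full-length ER-alpha, 4xERE-luciferase), cultured 5 days in charcoal-stripped serum, exposed to compounds with 0.1 nM 17beta-estradiol (final) for 22 hr at 37C. Viability read in same wells as live-cell protease fluorescence after 30 min.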

[2] = qHTS assay to identify small molecule antagonists of the androgen receptor (AR) signaling pathway using the MDA cell line in the presence of 0.5 nM R1881 - cell viability counter screen (AID 1259242); note: nearly all actives have a fitted effect of over 45% in size; note: potency is the fitted concentration of half-maximal effect
Method in brief: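 Viability of MDA-kb2 cells was multiplexed with the luciferase AR readout; after 16 hr with compounds and R1881 at 0.5 nM final, CellTiter-Fluor fluorescence was recorded.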

[3] = target: Androgen receptor (Homo sapiens) (UniProt P10275); test: qHTS assay to identify small molecule antagonists of the androgen receptor (AR) signaling pathway using the MDA cell line in the presence of 0.5 nM R1881 (AID 1259243); note: nearly all actives have a fitted effect of over 50% in size; note: potency is the fitted concentration of half-maximal effect
Androgen receptor (Homo sapiens), sequence (P10275 whole entry, looked up): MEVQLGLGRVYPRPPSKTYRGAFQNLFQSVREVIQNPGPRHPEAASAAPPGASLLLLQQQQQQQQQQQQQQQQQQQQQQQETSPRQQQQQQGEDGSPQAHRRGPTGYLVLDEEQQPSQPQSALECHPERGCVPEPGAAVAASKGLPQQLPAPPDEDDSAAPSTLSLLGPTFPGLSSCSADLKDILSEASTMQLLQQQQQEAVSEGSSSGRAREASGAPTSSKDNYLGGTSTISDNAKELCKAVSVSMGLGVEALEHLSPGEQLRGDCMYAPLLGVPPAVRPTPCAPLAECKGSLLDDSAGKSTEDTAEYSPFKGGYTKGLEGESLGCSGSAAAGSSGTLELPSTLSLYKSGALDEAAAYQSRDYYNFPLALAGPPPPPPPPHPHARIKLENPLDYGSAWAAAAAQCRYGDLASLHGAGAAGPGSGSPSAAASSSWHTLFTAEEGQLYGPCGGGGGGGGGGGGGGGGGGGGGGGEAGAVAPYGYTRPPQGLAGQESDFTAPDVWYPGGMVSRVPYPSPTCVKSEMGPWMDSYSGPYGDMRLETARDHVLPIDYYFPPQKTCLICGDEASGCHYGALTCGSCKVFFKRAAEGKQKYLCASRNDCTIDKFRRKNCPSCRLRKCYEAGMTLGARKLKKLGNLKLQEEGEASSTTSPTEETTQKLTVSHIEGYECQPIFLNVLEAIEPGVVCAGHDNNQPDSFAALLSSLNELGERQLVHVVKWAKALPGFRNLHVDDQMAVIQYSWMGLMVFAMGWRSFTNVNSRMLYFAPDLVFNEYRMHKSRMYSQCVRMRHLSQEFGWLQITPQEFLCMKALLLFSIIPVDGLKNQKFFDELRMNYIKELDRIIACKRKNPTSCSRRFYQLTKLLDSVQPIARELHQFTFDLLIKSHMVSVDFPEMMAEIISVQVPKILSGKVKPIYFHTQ
Method in brief: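 Reporter cells cultured without CO2 receive test chemicals, then 0.5 nM R1881 final; after 16 hr at 37C, ONE-Glo is added and light output recorded.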

[4] = target: Estrogen receptor (Homo sapiens) (UniProt P03372); test: qHTS assay to identify small molecule antagonists of the estrogen receptor alpha (ER-alpha) signaling pathway using the BG1 cell line in the presence of 0.1 nM 17-beta-estradiol (AID 1259244); note: nearly all actives have a fitted effect of over 50% in size; note: potency is the fitted concentration of half-maximal effect
Estrogen receptor (Homo sapiens), sequence (P03372 whole entry, looked up): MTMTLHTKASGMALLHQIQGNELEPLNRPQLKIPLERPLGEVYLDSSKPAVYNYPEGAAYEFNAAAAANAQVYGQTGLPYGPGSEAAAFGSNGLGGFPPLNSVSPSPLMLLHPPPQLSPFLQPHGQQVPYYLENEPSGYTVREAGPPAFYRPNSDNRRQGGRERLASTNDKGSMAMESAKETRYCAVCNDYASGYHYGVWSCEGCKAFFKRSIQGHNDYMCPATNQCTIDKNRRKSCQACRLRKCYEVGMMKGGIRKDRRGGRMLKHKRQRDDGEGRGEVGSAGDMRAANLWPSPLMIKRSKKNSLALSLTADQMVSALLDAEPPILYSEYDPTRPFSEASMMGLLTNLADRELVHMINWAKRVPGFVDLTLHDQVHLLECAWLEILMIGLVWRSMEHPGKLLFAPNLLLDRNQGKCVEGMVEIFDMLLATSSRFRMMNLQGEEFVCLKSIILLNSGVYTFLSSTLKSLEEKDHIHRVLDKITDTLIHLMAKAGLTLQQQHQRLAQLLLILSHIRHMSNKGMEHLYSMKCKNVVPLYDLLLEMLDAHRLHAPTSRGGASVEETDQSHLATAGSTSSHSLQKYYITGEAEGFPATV
Method in brief: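 Estradiol at 0.1 nM (final) stimulates the endogenous ER-alpha of VM7Luc4E2 cells carrying an ERE-driven luciferase; compounds are co-incubated 22 h at 37C and luciferase output quantified by luminescence.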

[5] = qHTS assay to identify small molecule phospholipidosis (PLD) inducers (AID 1259344; active = well fitted curve in the direction sought with a large enough effect; an effect the other way counts as inactive or inconclusive)
Method in brief: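 Phospholipidosis is scored by imaging LipidTOX-stained pits in HepG2 cells exposed to compound for 24 h at 37 C; pit counts and integrated intensities per well and per cell serve as outputs.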

[6] = qHTS assay to identify small molecule HDAC inhibitors (AID 1259364); note: potency is the fitted concentration of half-maximal effect;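 note: wild-type HCT-116 cells with endogenous class I/II HDAC activity; nearly all actives have a fitted effect of over 45% in size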
Method in brief: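 Read-out: luminescence of HDAC-Glo I/II reagent, 30 min RT, reflecting class I/II deacetylase activity in whole HCT-116 cells pre-exposed 2 h to DMSO-dissolved compounds.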

[7] = qHTS assay to identify small molecule HDAC inhibitors - cell viability counter screen (AID 1259365); note: nearly all actives have a fitted effect of over 50% in size; note: potency is the fitted concentration of half-maximal effect
Method in brief: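 Wild-type HCT-116 cells, 1,500/well, cultured overnight, then compound-treated 2 h at 37 C. Viability measured as ATP luminescence with CellTiter-Glo after 30 min at room temperature.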

[8] = qHTS assay to identify small molecule agonists of the sonic hedgehog signaling (Shh) pathway - cell viability counter screen (AID 1259366); note: nearly all actives have a fitted effect of over 50% in size; note: potency is the fitted concentration of half-maximal effect
Method in brief: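 NIH/3T3-derived Gli1-Luc reporter cells, 2,000 per well, received compound after 4 h and were treated about 23 h at 37C. Viability measured in the same wells by CellTiter-Fluor fluorescence after 1 h.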

[9] = qHTS assay to identify small molecule antagonists of the sonic hedgehog signaling (Shh) pathway - cell viability counter screen (AID 1259367); note: nearly all actives have a fitted effect of over 55% in size; note: potency is the fitted concentration of half-maximal effect
Method in brief: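 Cells: 3T3 Gli1-Luc, 2,000/well, 4 hr pre-incubation. Compounds in DMSO, then conditioned medium. Incubation 24 hr, 37C, 5% CO2. CellTiter-Fluor at 23 hr, 1 hr, fluorescence.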

[10] = qHTS assay to identify small molecule agonists of the sonic hedgehog signaling (Shh) pathway (AID 1259368; calls by dose curve;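 note: NIH/3T3-derived 3T3Gli1-Luc cells carrying a stable Gli1-driven firefly luciferase reporter; series mostly up to about 92 µM; nearly all actives have a fitted effect of over 15% in size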)
Method in brief: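 A Gli1 transcriptional response element controlled firefly luciferase in 3T3Gli1-Luc cells. Compounds and a positive control were added 4 hr after plating, and cells were incubated a further 24 hr at 37 C before luminescence detection.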

Row | Structure (SMILES) | Potency [1] | Potency [2] | Potency [3] | Potency [4] | Potency [5] | Potency [6] | Potency [7] | Potency [8] | Potency [9] | Potency [10]
1 | CC1=CC(=O)c2ccccc2C1=O | 48.6 µM (active) | 43.3 µM (active) | 21.7 µM (active) and 29.8 µM (active) | 30.6 µM (active) and 29.8 µM (active) | inactive | inactive | 68.6 µM (active) and inactive | 13.7 µM (active) and 13.3 µM (active) | 27.3 µM (active) and 13.3 µM (active) | inactive
2 | Nc1ccc2cc3ccccc3cc2c1 | inactive | inactive | – | inactive | – | – | – | – | – | –
3 | COc1ccc(Cc2cnc(N)nc2N)cc1OC | inactive | inactive | inactive | inactive | inactive | – | inactive | inactive | inactive | inactive
4 | CCN(CC)C(=S)SSC(=S)N(CC)CC | inactive | inactive | 122 nM (active) and 39.5 nM (active) and 106 nM (active) | 243 nM (active) and 279 nM (active) | inactive | inactive | inactive | 243 nM (active) and 99.2 nM (active) and 596 nM (active) | 433 nM (active) and 1.25 µM (active) and 2.66 µM (active) | inactive
5 | Cc1cc(OCCOCC[N+](C)(C)Cc2ccccc2)ccc1C(C)(C)CC(C)(C)C | inactive | 43 µM (active) and 26.6 µM (active) | 13.6 µM (active) and 13.3 µM (active) | 60.8 µM (active) and 29.8 µM (active) | inactive | – | inactive | 48.3 µM (active) | – | inactive
6 | CCN(CC)C(=O)Nc1ccc(OCC(O)CNC(C)(C)C)c(C(C)=O)c1 (stereo unspecified) | inactive | inactive | inactive | inactive | inactive | inactive | inactive | inactive | inactive | inactive
7 | O=Cc1ccc(Cl)cc1 | inactive | inactive | inactive | – | – | – | inactive | inactive | inactive | inactive
8 | CCC[C@H](N[C@@H](C)C(=O)N1[C@H](C(=O)O)C[C@@H]2CCCC[C@@H]21)C(=O)OCC | inactive | inactive | – | inactive | inactive | inactive | inactive | inactive | inactive | inactive
9 | Cc1c(O)cccc1C(=O)N[C@@H](CSc1ccccc1)[C@H](O)CN1C[C@H]2CCCC[C@H]2C[C@H]1C(=O)NC(C)(C)C | 8.41 µM (active) and 15 µM (active) | 59.5 µM (active) and 26.6 µM (active) | 18.8 µM (active) | – | inactive | – | inactive | 1.5 µM (active) and 1.88 µM (active) | 2.37 µM (active) and 3.76 µM (active) | inactive
10 | Cc1ccc(S(=O)(=O)Oc2ccc(N=Nc3ccc(-c4ccc(N=Nc5c(O)ccc6cc(S(=O)(=O)O)cc(S(=O)(=O)O)c56)c(C)c4)cc3C)cc2)cc1 | 21.8 µM (active) and 14.1 µM (active) | 27.4 µM (active) and 17.8 µM (active) | 17.3 µM (active) and 20 µM (active) | – | – | inactive | – | 24.4 µM (active) and 15.9 µM (active) | 24.4 µM (active) and 20 µM (active) | inactive
11 | CN1C(=O)c2ccc([N+](=O)[O-])cc2C1=O | inactive | inactive | inactive | inactive | – | inactive | – | inactive | inactive | inactive
12 | CCCCCC(=O)O[C@]1(C(C)=O)CC[C@H]2[C@@H]3CCC4=CC(=O)CC[C@]4(C)[C@H]3CC[C@@]21C | inactive | 43 µM (active) | – | 48.2 µM (active) | inactive | inactive | inactive | inactive | 68.1 µM (active) and inactive | inactive
13 | O=C(OCc1ccccc1)c1ccc(O)cc1 | inactive | inactive | – | inactive | inactive | 12.2 µM (active) and 11.9 µM (active) | inactive | inactive | 68.6 µM (active) and inactive | inactive
14 | O=C(O)Cn1cnnn1 | inactive | inactive | inactive | inactive | – | – | inactive | inactive | inactive | inactive
15 | C=CS(=O)(=O)O | inactive | inactive | – | inactive | inactive | inactive | inactive | inactive | inactive | inactive
16 | CC(C)(O)CCC(C)(C)O | inactive | inactive | inactive | inactive | – | inactive | inactive | inactive | inactive | inactive
17 | O=c1n(CC2CO2)c(=O)n(CC2CO2)c(=O)n1CC1CO1 (stereo unspecified) | inactive | inactive | – | inactive | inactive | inactive | inactive | 61.1 µM (active) | 30.5 µM (active) and 48.6 µM (active) | inactive
18 | CC1COC(=O)O1 (stereo unspecified) | inactive | inactive | inactive | inactive | – | inactive | – | inactive | inactive | inactive
19 | COC(=O)c1cccc(C(=O)OC)c1 | inactive | inactive | inactive | inactive | – | – | inactive | inactive | inactive | inactive
20 | O=C(O)CP(=O)(O)O | inactive | inactive | – | inactive | inactive | inactive | inactive | inactive | inactive | inactive
21 | CCC(C)(Oc1ccc(C2(c3ccc(OC(C)(CC)C(=O)O)cc3)CCCCC2)cc1)C(=O)O (stereo unspecified) | inactive | inactive | inactive | inactive | inactive | – | inactive | inactive | inactive | inactive
